Consider ten compounds from PubChem BioAssay.

“And” between values parts separate entries of the source, which are not always exact repeats. Identical values can stand only once. The source made the active and inactive calls.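 The calls were made as follows, unless noted: active = compounds whose cell count with miR-34 switched on is under 0.7 times the count with it off; inactive = the rest.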 Numbered stars: 1 amine (or outer) side, 2 acyl side, 3 side chain; on linkers, the order of the positions; unused ones are H or OH. Bridge positions count the residues as written; N and C are the ends. Square brackets hold non-standard residues; d marks the D form. Peptide text beside a SMILES is read from it. * marks the point of attachment. X4 = NC1=N[C@@H]([C@H](N[*:1])C(=O)[*:2])C[C@H](O)N1; ΔAla(Z-3-ureido) = NC(=O)N/C=C(\N)C(=O)O; β3hOrn = NCCC[C@H](N)CC(=O)*; Dap = NC[C@H](N)C(=O)O

A short description of assay [1]: liver-stage malaria parasite growth inhibition, primary screen, cell-based, HepG2, luciferase luminescence, HepG2 viability (AID 624349; in the data active = parasite load remaining mostly below about 12%, no sharp cut-off; inactive = mostly above about 10%;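 also: 100% = mean of DMSO negative control wells on the same plate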). The conditions noted are these: P. berghei liver stage in HepG2, luciferase luminescence, concentration not given here; parasite load remaining: stronger effect = lower value; viability: measured here: HepG2 viability without parasites.
Assay [2] in a line: sensitizers of A549 cells to miR-34 induction, primary screen, imaging, A549 dox-inducible miR-34, nuclei and caspase counts (AID 1347080). The conditions noted are these: A549 miR-34 inducible, Hoechst nuclei count, 48 h.
Assay [3] can be described thus: survival rescue of mitochondrial mutant cells in low glucose, primary screen, MELAS cybrids, Rieske KO mouse fibroblasts, CellTiter-Glo (AID 1508586;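 active = mean z-score across replicates of 1.96 or higher in either the MELAS or the Rieske mutant cell line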;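 also: z relative to plate mean and SD of compound and empty wells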).
The target of assay [4] is NAD(+) hydrolase SARM1 (Homo sapiens) (UniProt Q6SZW1). The experiment in a line: SARM1 TIR NADase inhibitors, cell lysate, NAD-Glo luminescence (AID 1508614;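 active = compound whose remaining NAD level is above about 45 nM, limit read from the data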;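 also: higher remaining NAD means stronger inhibition of SARM1 NADase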). The conditions noted are these: SAM-TIR HEK293T lysate NADase, at 1 µM, stronger effect = higher value.
Sequence of NAD(+) hydrolase SARM1 (Homo sapiens) (Q6SZW1 whole entry, looked up): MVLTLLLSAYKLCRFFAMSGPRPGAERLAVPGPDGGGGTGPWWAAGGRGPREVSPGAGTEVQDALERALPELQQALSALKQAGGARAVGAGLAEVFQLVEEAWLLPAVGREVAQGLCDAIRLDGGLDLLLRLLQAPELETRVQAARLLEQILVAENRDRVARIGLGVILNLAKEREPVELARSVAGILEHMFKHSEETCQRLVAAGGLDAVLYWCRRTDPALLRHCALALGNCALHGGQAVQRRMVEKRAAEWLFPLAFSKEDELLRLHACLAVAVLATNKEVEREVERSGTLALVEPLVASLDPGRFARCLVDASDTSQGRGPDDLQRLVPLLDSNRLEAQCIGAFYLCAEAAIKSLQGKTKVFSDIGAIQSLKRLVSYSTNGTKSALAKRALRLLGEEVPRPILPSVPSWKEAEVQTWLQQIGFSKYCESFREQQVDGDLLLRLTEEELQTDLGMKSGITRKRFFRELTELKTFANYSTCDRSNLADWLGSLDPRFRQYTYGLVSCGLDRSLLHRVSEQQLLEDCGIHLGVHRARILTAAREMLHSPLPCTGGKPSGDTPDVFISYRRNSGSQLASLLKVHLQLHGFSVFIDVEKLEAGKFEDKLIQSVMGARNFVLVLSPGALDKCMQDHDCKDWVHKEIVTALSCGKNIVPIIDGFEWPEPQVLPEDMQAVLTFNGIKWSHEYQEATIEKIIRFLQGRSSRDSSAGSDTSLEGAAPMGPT
Assay [5] is described as follows: viability rescue of complex I mutant cybrids, primary screen, cell-based, galactose medium, ATP luminescence (AID 1645843;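 active = z-score of at least 1.8 in each of two replicates, scored against plate mean and spread of sample wells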;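 also: positive z means more ATP and so rescue of galactose-driven cybrid death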). Particulars: complex I mutant cybrid cells, 72 h, stronger effect = higher value.
Setting [6] is: stronger effect = lower value, cell number ratio, induced over uninduced.
Where [7] appears, read: measured here: relative caspase fold change +Dox/-Dox.
[8] abbreviates: measured here: total cells with miR-34 induction, stronger effect = lower value.
Where [9] appears, read: measured here: total cells without miR-34 induction.
Where [10] appears, read: MELAS cybrid survival, CellTiter-Glo 48 h, stronger effect = higher value.
Setting [11] is: Rieske KO mouse fibroblast survival, CellTiter-Glo 72 h.

With `C[C@]12CC[C@@H]3c4ccc(OS(=O)(=O)O)cc4CC[C@H]3[C@@H]1CCC2=O`, the parasite load remaining in assay [1] is 64.3% (inactive) and 61.4% (inactive). Also, the viability in assay [1] was 99.3% and 74.8%. The results for the fold change in assay [2] (setting [6]) and in assay [2] (setting [7]) were 0.873 (inactive) and 0.967, respectively. For the same compound, the results for the cell count in assay [2] (setting [8]) and in assay [2] (setting [9]) were 9010 and 10300, respectively. The z-score is -0.105 (inactive) in assay [3] (setting [10]) and -0.186 in assay [3] (setting [11]). The remaining NAD in assay [4] is 10 nM (inactive).
As to `O=C(O)c1ccccc1C(=O)O`, the fold change in assay [2] (setting [6]) was 0.874 (inactive); in assay [2] (setting [7]), 0.755. The cell count was 8620 in assay [2] (setting [8]) and 9850 in assay [2] (setting [9]). Also, the z-score in assay [3] (setting [10]) was -0.0339 (inactive); in assay [3] (setting [11]), -0.338; in assay [5], 0.455 (inactive).
Turning to `CO[C@H]1C[C@H](O[C@H]2[C@H](C)[C@@H](O[C@@H]3O[C@H](C)C[C@H](N(C)C)[C@H]3OC(C)=O)[C@@H](C)C[C@@]3(CO3)C(=O)[C@H](C)[C@@H](OC(C)=O)[C@@H](C)[C@@H](C)OC(=O)[C@@H]2C)O[C@@H](C)[C@@H]1OC(C)=O`, the parasite load remaining in assay [1] is 27.9% (inactive) and 46.8% (inactive). Also, in assay [1], the viability is 46.5% and 147%. In addition, the fold change in assay [2] (setting [6]) was 0.951 (inactive) and 0.962 (inactive); in assay [2] (setting [7]) it was 1.2 and 1.02. Moreover, the cell count in assay [2] (setting [8]) is 9570 and 9780; in assay [2] (setting [9]), 10100 and 10200. The z-score in assay [3] (setting [10]) was 0.411 (inactive) and -0.389 (inactive); in assay [3] (setting [11]) it was -0.0819 and -0.533; in assay [5], 0.095 (inactive).
For `COc1cccc(-c2cccc(N)n2)c1F`, the fold change in assay [2] (setting [6]) was 0.943 (inactive); in assay [2] (setting [7]), 0.993. Also, the figures for the cell count in assay [2] (setting [8]) and in assay [2] (setting [9]) were 9590 and 10200, respectively. The values for the z-score in assay [3] (setting [10]), in assay [3] (setting [11]) and in assay [5] were 0.104 (inactive), -0.26 and -0.59 (inactive), respectively.
Regarding `Cc1c(OCC(F)(F)F)ccnc1C[S@@](=O)c1nc2ccccc2[nH]1`, the fold change is 0.977 (inactive) in assay [2] (setting [6]) and 1.03 in assay [2] (setting [7]). In addition, the results for the cell count in assay [2] (setting [8]) and in assay [2] (setting [9]) were 7200 and 7370, respectively. Also, the z-score in assay [3] (setting [10]) is -0.079 (inactive); in assay [3] (setting [11]), -0.121. Moreover, the remaining NAD in assay [4] was 53 nM (active).
In the case of `CO[C@@]1(NC(=O)C2SC(=C(C(N)=O)C(=O)O)S2)C(=O)N2C(C(=O)O)=C(CSc3nnnn3C)CS[C@@H]21` (stereo not given in full), the parasite load remaining in assay [1] is 165% (inactive) and 73.4% (inactive). Moreover, the viability in assay [1] is 107% and 73.9%. Also, the fold change was 0.873 (inactive) in assay [2] (setting [6]) and 1.71 in assay [2] (setting [7]). Also, the cell count in assay [2] (setting [8]) is 8700; in assay [2] (setting [9]), 9980. The z-score in assay [3] (setting [10]) was -0.492 (inactive); in assay [3] (setting [11]), -0.132. Further, the remaining NAD in assay [4] was 10 nM (inactive).
For the compound `Cc1cc(-c2cnn(C)c2)nc(N)n1`, the fold change was 0.853 (inactive) in assay [2] (setting [6]) and 1.79 in assay [2] (setting [7]). Moreover, the cell count in assay [2] (setting [8]) came out at 8800; in assay [2] (setting [9]), 10300. Moreover, the z-score in assay [3] (setting [10]) was -0.132 (inactive); in assay [3] (setting [11]), -0.642; in assay [5] it was -0.56 (inactive).
With `NCCC[C@H](N)CC(=O)N[C@H]1CNC(=O)[C@H]([C@H]2C[C@H](O)NC(N)=N2)NC(=O)/C(=C/NC(N)=O)NC(=O)[C@H](CO)NC(=O)[C@H](CO)NC1=O` (β3hOrn-[Dap]SS[ΔAla(Z-3-ureido)][X4]; lactam 1-C), the parasite load remaining in assay [1] was 90.6% (inactive). In addition, the viability in assay [1] amounted to 75%. The figures for the fold change in assay [2] (setting [6]) and in assay [2] (setting [7]) were 0.967 (inactive) and 0.791, respectively. Besides, the cell count in assay [2] (setting [8]) amounted to 9150; in assay [2] (setting [9]), 9470. The z-score is -0.695 (inactive) in assay [3] (setting [10]) and -0.532 in assay [3] (setting [11]). In addition, the remaining NAD in assay [4] is 10 nM (inactive).
Consider `C[C@@H]1CCC[C@H](C)N1NC(=O)c1ccc(Cl)c(S(N)(=O)=O)c1`, for which, in assay [1], the parasite load remaining is 123% (inactive) and 80.9% (inactive). In addition, in assay [1], the viability is 112% and 106%. The fold change was 0.884 (inactive) and 0.878 (inactive) in assay [2] (setting [6]); 1.72 and 1.06 in assay [2] (setting [7]). In addition, the cell count in assay [2] (setting [8]) is 9180 and 9670; in assay [2] (setting [9]), 10400 and 11000. For the same compound, the z-score in assay [3] (setting [10]) was 0.52 (inactive) and -0.675 (inactive); in assay [3] (setting [11]) it was -0.0626 and -0.387; in assay [5] it was 0.85 (inactive).
`O=c1c(-c2ccc(O)cc2)coc2cc(OC3OC(CO)C(O)C(O)C3O)ccc12` (stereo not given): the results for the fold change in assay [2] (setting [6]) and in assay [2] (setting [7]) were 1.06 (inactive) and 0.687, respectively. For the same compound, the cell count in assay [2] (setting [8]) came to 5800; in assay [2] (setting [9]), 5490. The z-score in assay [3] (setting [10]) was 0.694 (inactive); in assay [3] (setting [11]), -0.345; in assay [5] it was 0.515 (inactive).

What is called viability is a read-out of living cells in per cent, often relative to untreated cells.
